Test [1] is described as follows: yeast TOR pathway RPL19A-GFP modulators, primary screen, cell-based, S. cerevisiae, multiplex flow cytometry (AID 1862; in the data active = percent of DMSO control GFP below about 86%;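 note: lower values mimic rapamycin by blocking the RPL19A rise seen in DMSO cells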). Particulars: S. cerevisiae RPL19A-GFP strain, flow cytometry fluorescence, 3 h; at 10 µM; stronger effect = lower value.
Test [2] is described as follows: modulators of MEP2-GFP levels in yeast, primary screen, S. cerevisiae, multiplex flow cytometry (AID 1867;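 active = GFP response, as percent of the DMSO control, above the screen-wide mean plus 3 SD, about 139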;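 note: median GFP channel fluorescence of barcode-gated MEP2-GFP cells measured by flow cytometry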). The settings on record: S. cerevisiae MEP2-GFP strain, 3 h, at 10 µM, stronger effect = higher value, 100% means same as DMSO wells.
Test [3] in a line: modulators of CIT2-GFP expression in yeast, primary screen, S. cerevisiae, GFP fusion, multiplex flow cytometry (AID 1870;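 active = percent response above a set limit, the screen-wide mean plus 3 SD, cut at about 130% in these data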;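 note: barcoded CIT2-GFP strain pooled with four other GFP strains with rapamycin as positive control; median GFP fluorescence per well over plate mean of DMSO wells so 100% = DMSO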). The settings on record: 3 h, at 10 µM, stronger effect = higher value.
Test [4] in a line: modulators of LAP4-GFP expression in yeast, primary screen, S. cerevisiae, multiplex flow cytometry (AID 1873). Particulars: 3 h, at 10 µM, stronger effect = higher value.
The nature of test [5]: modulators of AGP1-GFP expression in yeast TOR pathway, primary screen, cell-based, multiplex flow cytometry, S. cerevisiae (AID 1887;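 active = GFP signal above the screen-wide mean plus 3 SD, that is over about 124.5% of the solvent control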;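 note: AGP1-GFP fusion strain of S. cerevisiae within a five-strain barcoded multiplex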). Particulars: 3 h, at 10 µM, stronger effect = higher value.
Test [6] can be described thus: inhibitors of CD8+ T cell-vesicle binding, pilot screen, LFA-1/ICAM-1 modulator project, MLPCN validation set, flow cytometry (AID 2523;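 active = response below a set limit, under 55% cells CD8-positive and vesicle-bound, and CD8 cells' 90th-percentile brightness under 279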;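 for vesicle binding response: mean PE anti-B7-1 fluorescence of CD8+ cells relative to row control; 100% = QL9-loaded vesicles with DMSO vehicle in the same plate row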). The settings on record: 2C mouse CD8+ T cells, at 7 µM, stronger effect = lower value; double positive events: measured here: CD8+/vesicle+ event percentage.
Test [7] concerns the target Integrin beta-1 (Homo sapiens) + Integrin alpha-4 (Homo sapiens) (UniProt P13612+P05556). Briefly: inhibition of HUTS-21 binding to VLA-4, pilot screen, VLA-4 allosteric modulator project, U937 cells, HUTS-21 mAb, flow cytometry, validation set (AID 2674;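 active = inhibition above 50%, about 3 SD of the validation set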;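 note: antibody binding induced by the VLA-4 ligand LDV present at three times its Kd; 0% = LDV ligand with antibody and no compound and 100% = antibody without LDV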). Particulars: HUTS-21 LIBS mAb binding, at 6.7 µM, stronger effect = higher value, binding induced by LDV ligand.
Test [8] is described as follows: superoxide lowering in aged yeast cells, pilot screen, validation compound set (AID 2706;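 active = superoxide response below 65% of plate, a cut near 3 SD across the whole screen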;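 note: yeast exposed to compound for one week at 30 degrees C before staining; 100% = mean of all compound wells on the same plate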). The settings on record: S. cerevisiae aging, superoxide DHE fluorescence; at 10 µM; stronger effect = lower value.
Test [9] concerns the target Beta-adrenergic receptor kinase 1 (Homo sapiens) (UniProt P25098). Briefly: GRK2 binders displacing RNA aptamer, biochemical, validation, human GRK2, bead flow cytometry (AID 488806;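 active = aptamer binding inhibition above 30%, about 3 SD of noise from non-fluorescent compounds; inactive = inhibition at or below 30%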). The settings on record: bead-bound GRK2, FAM-aptamer displacement, at 10 µM, stronger effect = higher value.
Test [10] deals with Beta-2 adrenergic receptor (Homo sapiens) (UniProt P07550). Kind of test: beta2AR agonists driving receptor internalization, pilot screen, cell-based, FAP fluorogen, flow cytometry, validation set (AID 504459;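 active = percent response above 42, roughly 3 SD of non-fluorescent test compounds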;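 note: agonist-driven loss of surface beta2AR via internalization measured by FAP dye flow cytometry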). The settings on record: Am2.2-beta2AR cells, FAP surface receptor flow cytometry; at 10 µM; stronger effect = higher value.
Test [11] addresses AP-2 complex subunit beta (Homo sapiens) (UniProt P63010). Briefly: inhibitors of arrestin peptide binding to AP2, pilot screen, biochemical, validation set, GST-AP2 beads, flow cytometry (AID 504541;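 active = inhibition above 54%, about 3 SD of non-fluorescent compounds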;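 note: AP2 carries R879A mutation and is captured from E. coli lysate; bead-bound FITC arrestin peptide fluorescence measuring arrestin peptide binding to AP2; 0% = DMSO wells and 100% = excess unlabeled arrestin peptide control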). Particulars: FITC arrestin peptide, at 10 µM, stronger effect = higher value, AP2 beta2 appendage fragment, R879A mutant.
Test [12] can be described thus: yeast V-ATPase proton transport modulators, S. cerevisiae, pHLuorin, HTS validation (AID 504600; in the data active = response above about 15%;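 note: plate controls were DMSO for no effect and reference compound for full effect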). The settings on record: S. cerevisiae pHLuorin cytosolic pH, at 10 µM, stronger effect = higher value.
Test [13] has as its system anti-desmoglein-3 scFv antibody binding to human DSG3. Briefly: inhibitors of anti-DSG3 scFv binding to DSG3, pilot screen, biochemical, validation compound set, bead-based, flow cytometry (AID 588368;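 active = binding below the plate cutoff, the plate median minus 3 SD, with a reading above zero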;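 note: signal is the median channel fluorescence of bead-bound GFP antibody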). Particulars: Protein G beads, DSG3-Fc, scFv-GFP binding, at 10 µM, stronger effect = lower value.
Test [14] can be described thus: inhibitors of fungal efflux pumps CDR1, CDR2, MDR1, pilot screen, validation compound set, multiplex, phenotypic (AID 588506;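 active = efflux inhibition above 0.42, the validation set average plus 4 SD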;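 note: Nile Red retained in cells so higher fluorescence means more efflux inhibition; 0 = negative control wells and 1 = enniatin B 25 µM full block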). Particulars: S. cerevisiae pump-expressing triplex, Nile Red efflux flow cytometry; at 10 µM; stronger effect = higher value; the pumps come from Candida albicans.
The target in test [15] is ATP-binding cassette sub-family B member 6 (Homo sapiens) (UniProt Q9NP58). Briefly: ABCB6 transporter inhibitors, pilot screen, K562-ABCB6 cells, flow cytometry, validation set (AID 588550;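 active = inhibition above the screen-wide mean plus 3 SD, about 51%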;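 note: 0% = DMSO wells and 100% = benzethonium chloride 70 µM positive control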). Particulars: K562-ABCB6 porphyrin accumulation, 1 h, at 10 µM, stronger effect = higher value.
A short description of test [16]: promoters of myeloid differentiation in arrested cells, primary screen, cell-based, GFP/MAC1 double positive, flow cytometry, validation set (AID 588685;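 active = differentiation response of at least 50%, scaled between solvent and reference control, from cells with both markers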;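 note: compound exposure lasts four days before antibody staining and flow analysis; 0% = DMSO wells and 100% = 5 µM fulvestrant positive control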). Particulars: ER-HoxA9 marrow cells, stronger effect = higher value, normalized: vehicle 0, fulvestrant 100.

Results filed as inconclusive are left out. The source made the active and inactive calls.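 Rule for the calls, unless noted: active = GFP signal, as percent of the solvent control, above the screen mean plus 3 SD, about 149; inconclusive = no reading because the compound's own fluorescence upset strain identification; inactive = the rest.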

ATP-binding cassette sub-family B member 6 (Homo sapiens), sequence (Q9NP58 whole entry, looked up): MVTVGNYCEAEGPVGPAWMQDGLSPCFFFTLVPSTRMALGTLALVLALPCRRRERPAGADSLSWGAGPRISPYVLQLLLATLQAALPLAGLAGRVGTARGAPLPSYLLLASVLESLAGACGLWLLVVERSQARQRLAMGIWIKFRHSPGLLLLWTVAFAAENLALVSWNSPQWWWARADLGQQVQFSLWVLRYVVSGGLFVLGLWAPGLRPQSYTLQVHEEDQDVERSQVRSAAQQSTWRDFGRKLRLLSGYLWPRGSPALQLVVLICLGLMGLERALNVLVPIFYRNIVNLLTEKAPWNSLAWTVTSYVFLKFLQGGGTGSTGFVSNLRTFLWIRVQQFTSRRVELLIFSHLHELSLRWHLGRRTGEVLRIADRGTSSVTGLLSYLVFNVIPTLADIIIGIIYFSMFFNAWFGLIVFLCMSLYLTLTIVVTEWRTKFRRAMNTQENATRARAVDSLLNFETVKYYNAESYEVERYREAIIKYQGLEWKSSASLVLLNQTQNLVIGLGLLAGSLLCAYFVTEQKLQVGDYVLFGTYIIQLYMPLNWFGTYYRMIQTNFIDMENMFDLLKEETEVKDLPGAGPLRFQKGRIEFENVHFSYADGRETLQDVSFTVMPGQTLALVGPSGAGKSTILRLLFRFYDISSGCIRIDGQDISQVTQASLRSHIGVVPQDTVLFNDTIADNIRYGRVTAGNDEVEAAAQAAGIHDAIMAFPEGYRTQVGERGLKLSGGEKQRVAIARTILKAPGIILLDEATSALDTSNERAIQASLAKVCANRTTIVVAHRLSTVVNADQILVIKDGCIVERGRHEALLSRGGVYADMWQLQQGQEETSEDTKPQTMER
Beta-adrenergic receptor kinase 1 (Homo sapiens), sequence (P25098 whole entry, looked up): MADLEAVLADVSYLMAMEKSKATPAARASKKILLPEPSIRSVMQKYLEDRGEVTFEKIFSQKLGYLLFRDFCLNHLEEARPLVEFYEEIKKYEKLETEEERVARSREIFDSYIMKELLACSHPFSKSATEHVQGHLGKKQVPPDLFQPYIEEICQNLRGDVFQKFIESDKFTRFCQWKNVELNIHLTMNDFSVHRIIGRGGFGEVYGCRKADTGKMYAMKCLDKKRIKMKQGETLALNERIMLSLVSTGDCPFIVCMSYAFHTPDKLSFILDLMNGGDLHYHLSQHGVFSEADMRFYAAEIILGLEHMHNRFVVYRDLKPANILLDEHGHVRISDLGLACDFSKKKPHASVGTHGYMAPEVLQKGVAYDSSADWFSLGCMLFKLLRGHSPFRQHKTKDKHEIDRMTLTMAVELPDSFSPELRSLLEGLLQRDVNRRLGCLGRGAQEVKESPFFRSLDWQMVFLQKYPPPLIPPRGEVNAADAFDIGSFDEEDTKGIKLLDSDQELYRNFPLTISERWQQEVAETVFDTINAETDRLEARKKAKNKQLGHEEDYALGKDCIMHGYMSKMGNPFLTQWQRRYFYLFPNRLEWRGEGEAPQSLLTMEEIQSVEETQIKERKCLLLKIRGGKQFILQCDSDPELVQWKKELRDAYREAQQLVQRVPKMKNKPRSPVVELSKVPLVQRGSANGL
AP-2 complex subunit beta (Homo sapiens), sequence (P63010 whole entry, looked up, the tested form may be a part, one chain of several): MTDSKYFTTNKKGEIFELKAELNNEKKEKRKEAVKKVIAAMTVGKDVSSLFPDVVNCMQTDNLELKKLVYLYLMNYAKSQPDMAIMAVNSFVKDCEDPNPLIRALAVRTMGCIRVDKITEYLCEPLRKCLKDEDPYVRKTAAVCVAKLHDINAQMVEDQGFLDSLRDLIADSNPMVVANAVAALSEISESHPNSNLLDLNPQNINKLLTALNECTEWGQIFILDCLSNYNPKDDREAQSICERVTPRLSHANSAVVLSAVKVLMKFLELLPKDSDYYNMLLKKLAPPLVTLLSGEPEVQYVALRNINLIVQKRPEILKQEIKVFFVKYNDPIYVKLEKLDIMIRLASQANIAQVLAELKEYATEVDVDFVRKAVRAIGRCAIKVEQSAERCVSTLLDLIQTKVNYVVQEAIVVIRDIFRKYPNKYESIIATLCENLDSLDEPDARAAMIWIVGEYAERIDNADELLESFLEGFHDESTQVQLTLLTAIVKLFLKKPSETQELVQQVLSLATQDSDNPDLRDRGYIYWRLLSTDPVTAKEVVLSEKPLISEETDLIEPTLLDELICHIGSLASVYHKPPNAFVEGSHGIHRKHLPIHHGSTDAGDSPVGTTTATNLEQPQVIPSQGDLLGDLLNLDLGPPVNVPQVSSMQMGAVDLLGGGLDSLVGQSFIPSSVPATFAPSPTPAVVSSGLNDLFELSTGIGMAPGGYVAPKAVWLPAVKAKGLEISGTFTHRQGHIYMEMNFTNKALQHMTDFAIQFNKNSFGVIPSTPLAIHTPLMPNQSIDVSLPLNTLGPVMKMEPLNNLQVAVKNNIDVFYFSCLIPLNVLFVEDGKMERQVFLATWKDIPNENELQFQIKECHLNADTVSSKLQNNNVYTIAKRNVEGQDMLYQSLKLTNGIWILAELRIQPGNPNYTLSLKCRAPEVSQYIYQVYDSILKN
Integrin beta-1 (Homo sapiens) + Integrin alpha-4 (Homo sapiens), sequence (P05556 whole entry, looked up): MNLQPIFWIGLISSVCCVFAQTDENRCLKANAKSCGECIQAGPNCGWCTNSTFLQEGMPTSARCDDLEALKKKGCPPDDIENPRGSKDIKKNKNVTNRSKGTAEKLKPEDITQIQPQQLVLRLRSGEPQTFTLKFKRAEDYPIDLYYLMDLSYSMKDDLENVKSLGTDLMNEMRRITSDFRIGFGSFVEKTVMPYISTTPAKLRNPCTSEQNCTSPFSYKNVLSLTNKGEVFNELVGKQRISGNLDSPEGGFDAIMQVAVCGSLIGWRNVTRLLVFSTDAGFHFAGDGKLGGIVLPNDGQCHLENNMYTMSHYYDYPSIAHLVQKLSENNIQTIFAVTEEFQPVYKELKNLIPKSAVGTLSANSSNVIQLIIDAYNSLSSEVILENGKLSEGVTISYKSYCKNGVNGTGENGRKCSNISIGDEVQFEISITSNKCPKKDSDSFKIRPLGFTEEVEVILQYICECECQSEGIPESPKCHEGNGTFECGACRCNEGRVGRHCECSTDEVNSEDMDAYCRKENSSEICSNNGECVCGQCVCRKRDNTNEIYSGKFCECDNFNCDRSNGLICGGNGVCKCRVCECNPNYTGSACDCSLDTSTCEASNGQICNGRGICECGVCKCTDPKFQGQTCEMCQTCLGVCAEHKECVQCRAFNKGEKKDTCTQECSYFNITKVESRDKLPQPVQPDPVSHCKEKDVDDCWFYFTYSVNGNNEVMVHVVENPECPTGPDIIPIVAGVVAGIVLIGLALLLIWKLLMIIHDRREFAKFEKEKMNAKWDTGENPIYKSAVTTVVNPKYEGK
Integrin beta-1 (Homo sapiens) + Integrin alpha-4 (Homo sapiens), sequence (P13612 whole entry, looked up): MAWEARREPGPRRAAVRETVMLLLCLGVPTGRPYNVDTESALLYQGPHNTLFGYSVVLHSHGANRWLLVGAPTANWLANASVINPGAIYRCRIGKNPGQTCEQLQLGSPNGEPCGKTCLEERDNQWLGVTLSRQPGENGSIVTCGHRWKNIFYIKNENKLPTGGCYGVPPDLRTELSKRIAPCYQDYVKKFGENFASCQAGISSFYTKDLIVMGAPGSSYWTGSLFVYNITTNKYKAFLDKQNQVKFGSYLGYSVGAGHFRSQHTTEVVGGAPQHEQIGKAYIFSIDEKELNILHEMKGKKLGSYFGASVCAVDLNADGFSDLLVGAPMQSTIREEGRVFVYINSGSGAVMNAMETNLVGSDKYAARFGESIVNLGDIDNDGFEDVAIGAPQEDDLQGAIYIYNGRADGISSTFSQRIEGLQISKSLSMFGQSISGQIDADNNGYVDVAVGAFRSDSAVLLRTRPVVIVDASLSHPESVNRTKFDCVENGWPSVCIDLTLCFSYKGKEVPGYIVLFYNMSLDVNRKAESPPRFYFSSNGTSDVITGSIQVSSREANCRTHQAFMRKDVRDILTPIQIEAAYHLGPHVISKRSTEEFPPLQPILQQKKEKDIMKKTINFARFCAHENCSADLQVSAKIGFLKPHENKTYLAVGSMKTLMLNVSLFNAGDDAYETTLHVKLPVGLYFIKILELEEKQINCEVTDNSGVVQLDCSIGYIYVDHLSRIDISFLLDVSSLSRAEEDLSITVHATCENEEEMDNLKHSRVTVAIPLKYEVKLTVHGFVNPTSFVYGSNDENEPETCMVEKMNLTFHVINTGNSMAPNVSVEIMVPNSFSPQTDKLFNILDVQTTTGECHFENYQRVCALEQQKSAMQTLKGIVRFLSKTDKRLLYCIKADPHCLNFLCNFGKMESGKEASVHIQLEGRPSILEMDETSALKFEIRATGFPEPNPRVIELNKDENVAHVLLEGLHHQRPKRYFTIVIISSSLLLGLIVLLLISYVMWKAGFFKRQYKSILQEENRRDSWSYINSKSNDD
Beta-2 adrenergic receptor (Homo sapiens), sequence (P07550 whole entry, looked up): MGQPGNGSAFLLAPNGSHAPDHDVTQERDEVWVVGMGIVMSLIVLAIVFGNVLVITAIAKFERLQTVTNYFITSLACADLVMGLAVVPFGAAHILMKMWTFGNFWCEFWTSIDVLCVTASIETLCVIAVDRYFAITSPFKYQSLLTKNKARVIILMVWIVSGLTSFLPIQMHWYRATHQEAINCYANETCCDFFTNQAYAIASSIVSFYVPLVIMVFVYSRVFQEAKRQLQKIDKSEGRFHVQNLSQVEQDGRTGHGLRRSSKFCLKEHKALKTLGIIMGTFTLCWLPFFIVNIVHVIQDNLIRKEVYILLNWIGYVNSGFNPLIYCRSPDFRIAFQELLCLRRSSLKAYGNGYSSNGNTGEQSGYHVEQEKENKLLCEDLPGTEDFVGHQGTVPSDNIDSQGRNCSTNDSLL

As for `CCOC(=O)c1c(O)c2c([nH]c1=O)CCCC2`, the percent of DMSO control GFP in test [1] is 100% (inactive). Also, the GFP response vs DMSO in test [2] is 91.9% (inactive); in test [4], 102% (inactive). The percent response of DMSO control in test [3] is 101% (inactive). Besides, the GFP response, % of DMSO in [5] is 96% (inactive). Besides, the double positive events in test [6] came out at 69.7%. Further, the vesicle binding response in test [6] was 109% (inactive). Moreover, the inhibition in test [7] is -34.6% (inactive); in [11], 17.2% (inactive); in [15], 9% (inactive). In addition, in test [8], the superoxide response (% of plate) is 101% (inactive). Further, the aptamer binding inhibition in [9] was 3% (inactive). For the same compound, the response in test [10] was -11% (inactive); in test [12], -2.71% (inactive). For the same compound, the binding (% of control) in test [13] is 99.3% (inactive). Moreover, the efflux inhibition (fraction of control) in test [14] is 0.01 (inactive). Also, the differentiation response in test [16] is 5.6% (inactive).
`COc1ccc(/C=C/C(=O)NC(=S)NN2CCCCC2c2cccnc2)cc1` (stereo not given): the percent of DMSO control GFP in test [1] is 106% (inactive). Also, the GFP response vs DMSO in test [2] is 99.7% (inactive); in test [4], 107% (inactive). Also, in [3], the percent response of DMSO control is 102% (inactive). The GFP response, % of DMSO in test [5] is 109% (inactive). The same compound gave a double positive events in test [6] of 66.3%. Further, in test [6], the vesicle binding response was 199% (inactive). For the same compound, the inhibition is -2.43% (inactive) in [7], 12.7% (inactive) in test [11] and 2% (inactive) in test [15]. Besides, the superoxide response (% of plate) in test [8] was 95.5% (inactive). The aptamer binding inhibition in test [9] is -3% (inactive). Further, the response is -5.93% (inactive) in [10] and 0.36% (inactive) in [12]. Besides, in test [13], the binding (% of control) was 104% (inactive). The efflux inhibition (fraction of control) in test [14] was 0.33 (inactive). Further, the differentiation response in test [16] is -4.57% (inactive).
Consider `COC(=O)c1ccc(NC(=O)C23CCC(C)(C(=O)O2)C3(C)C)cc1` (stereo not given), for which, in test [1], the percent of DMSO control GFP was 95.2% (inactive). Also, the figures for the GFP response vs DMSO in test [2] and in [4] were 104% (inactive) and 115% (inactive), respectively. Moreover, the percent response of DMSO control in test [3] is 102% (inactive). Moreover, in test [5], the GFP response, % of DMSO is 106% (inactive). This compound also returned a double positive events in test [6] of 64.8%. The vesicle binding response in [6] was 195% (inactive). The inhibition in test [7] was -2.82% (inactive); in [11], 1.74% (inactive); in [15], 6% (inactive). In test [8], the superoxide response (% of plate) was 99.7% (inactive). Further, the aptamer binding inhibition in [9] was 2% (inactive). Moreover, the figures for the response in test [10] and in test [12] were -24.2% (inactive) and -1.33% (inactive), respectively. For the same compound, the binding (% of control) in [13] is 110% (inactive). Besides, in [14], the efflux inhibition (fraction of control) was -0.04 (inactive). Besides, the differentiation response in [16] was -4.99% (inactive).
As to `O=C(O)c1cc2cc(Cl)cc(Cl)c2oc1=O`, in test [1], the percent of DMSO control GFP was 97.9% (inactive). Besides, the GFP response vs DMSO in test [2] was 129% (inactive); in test [4] it was 80.9% (inactive). Also, the percent response of DMSO control in test [3] was 104% (inactive). Also, the GFP response, % of DMSO in test [5] is 93.1% (inactive). The compound also displayed a double positive events in [6] of 41.9%. Further, in test [6], the vesicle binding response is 63.6% (active). For the same compound, the inhibition was -12.9% (inactive) in [7], 8.6% (inactive) in [11] and 8% (inactive) in test [15]. Further, the superoxide response (% of plate) in test [8] is 113% (inactive). The aptamer binding inhibition in test [9] was 7% (inactive). The response was -14.8% (inactive) in [10] and 10.3% (inactive) in [12]. Moreover, in test [13], the binding (% of control) was 98.7% (inactive). Further, the efflux inhibition (fraction of control) in test [14] was 0.05 (inactive). In addition, the differentiation response in test [16] was 27.8% (inactive).
For the compound `Cc1cc(O)c(C(C)C)cc1C1(c2cc(C(C)C)c(O)cc2C)OC(=O)c2ccccc21`, in test [1], the percent of DMSO control GFP was 104% (inactive). The GFP response vs DMSO in [2] is 107% (inactive); in test [4] it was 120% (inactive). In test [3], the percent response of DMSO control is 104% (inactive). The GFP response, % of DMSO in [5] was 108% (inactive). Further, in test [6], the double positive events was 61.7%. Moreover, in [6], the vesicle binding response was 219% (inactive). Also, the inhibition in [7] is 43.2% (inactive); in test [11] it was 62.6% (active); in [15], 5% (inactive). Besides, the superoxide response (% of plate) in test [8] was 88.7% (inactive). In addition, in test [9], the aptamer binding inhibition is -2% (inactive). The response is 3.1% (inactive) in test [10] and -4.85% (inactive) in test [12]. In test [13], the binding (% of control) is 101% (inactive). Moreover, the efflux inhibition (fraction of control) in test [14] was -0.09 (inactive). Also, the differentiation response in [16] was 15.7% (inactive).

These data come from PubChem BioAssay.
